# Values joined by “and” are separate entries in the source; they are usually repeats but may differ in a detail not shown here. Identical values can stand only once. Out of some 16,000 compounds screened, about 5,700 (36%) were called active. About 24% were inconclusive and are not listed. This is one part of the list. A number with no mark means an inactive call. Calls come from the whole dose curve; as a rule, active = well fitted curve in the direction sought with a large enough effect; inconclusive = small, poorly fitted or top-dose-only effect, or effect the other way; inactive = no such curve, though single readings can be large or run the other way.
# Target: Cytochrome P450 1A2 (Homo sapiens) (UniProt P05177)
# Test: Cytochrome panel assay with activity outcomes
# Details: recombinant CYP, pro-luciferin dealkylation, luminescence, p450-cyp1a2; series mostly up to 57.1 µM; activity, negative = inhibition: at the top concentration
# % is set by controls: 0 for no effect and ±100 for the full control effect.
# Cytochrome P450 1A2 (Homo sapiens), sequence (P05177 whole entry, looked up): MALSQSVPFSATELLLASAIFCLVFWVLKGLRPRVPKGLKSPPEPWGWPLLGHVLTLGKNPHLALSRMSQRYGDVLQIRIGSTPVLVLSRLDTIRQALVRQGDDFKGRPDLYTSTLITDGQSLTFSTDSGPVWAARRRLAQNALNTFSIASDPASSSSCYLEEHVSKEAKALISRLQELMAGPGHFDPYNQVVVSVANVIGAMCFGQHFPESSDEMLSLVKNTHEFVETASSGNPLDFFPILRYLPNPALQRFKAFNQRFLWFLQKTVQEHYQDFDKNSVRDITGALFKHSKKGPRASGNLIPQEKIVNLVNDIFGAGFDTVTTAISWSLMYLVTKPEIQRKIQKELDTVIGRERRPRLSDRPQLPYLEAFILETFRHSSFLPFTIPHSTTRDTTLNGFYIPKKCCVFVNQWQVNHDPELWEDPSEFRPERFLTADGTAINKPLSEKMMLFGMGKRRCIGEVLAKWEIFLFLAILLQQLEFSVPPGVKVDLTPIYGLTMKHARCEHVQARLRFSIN
SMILES,"activity, negative = inhibition",AC50
Cc1cccc(CSc2cccc3cccnc23)c1,–,2 µM (active)
CCOC(=O)c1nnn(-c2nonc2N)c1-c1ccccc1,–,0.891 µM (active)
C=C/C(C)=C/[C@]1(C)SC(=O)C(C)=C1O,2.06%,–
Cc1cc(C)n(-c2nnc(C)n2/N=C/c2ccccc2OCc2ccccc2Cl)n1,–,2 µM (active)
CCOC(=O)c1cnc2c(cnn2CC)c1NN=C(C)C,–,501 nM (active) and 126 nM (active)
CC(C)Oc1ccc2ccccc2c1C=O,–,1.12 µM (active)
CNC(=O)c1cc2c(cn1)[nH]c1ccccc12,–,0.0501 µM (active)
Cc1cc(C)nc(NC(=O)c2cccc([N+](=O)[O-])c2C)n1,-3.25%,–
O=C1C2C3C=CC([C@@H]2C(=O)N1C1CCCCC1)[C@H]1C(=O)N(C2CCCCC2)C(=O)C31 (stereo partly drawn),20.9%,–
C[C@@H]1C[C@H](OC(=O)[C@@H](O)c2ccccc2)CC(C)(C)N1C,-5.2% [at 25.6 µM],–
S=C(CSc1ccccc1)Nc1cccc2ccccc12,–,1.26 µM (active)
CCNc1ncc2nc(-c3ccccc3)c(=O)n(C3CC3)c2n1,–,2.51 µM (active)
Nc1ccc(S(=O)(=O)NCc2nccs2)cc1,-10.5% [at 2.29 µM],–
CN1CCc2c(c3c(n2C)CCN(C)[C@H]3c2ccccc2F)[C@@H]1c1ccccc1F,10.4%,–
CCOC(=O)Cn1nnc2c(sc3nc4c(c(-c5ccc(Cl)cc5)c32)CCC4)c1=O,–,3.16 µM (active)
O=C1NCCc2c1[nH]c1ccccc21,–,2.82 µM (active)
COc1ccc2[nH]cc(CCNc3ncnc4ccc(-c5ccc6c(c5)OCO6)cc34)c2c1,–,0.631 µM (active)
COCCN(C(=O)c1ccco1)c1nnc(-c2ccc(OC)cc2)s1,–,15.8 µM (active)
C/C(CCN1CCCc2nc(C)c(C)cc21)=N\OC[C@@H](O)[C@@H]1O[C@@H]2OC(C)(C)O[C@@H]2[C@H]1O,1.1% [at 11.4 µM],–
COc1cccc(/C=N/NC(=O)c2c(-c3ccccc3)noc2C)c1,-18.4%,–

SMILES,"activity, negative = inhibition",AC50
Cc1ccc(NC(=O)CCC(=O)NNC(=O)c2ccco2)cc1C,-17.2%,–
CC1=C/C(=N/O)C([C@H]2C=C(C)CC(C)(C)[C@@H]2O)C(C)(C)C1 (stereo partly drawn),-5.85% [at 11.4 µM],–
FC(F)(F)c1nc2ccccc2nc1N/N=C/c1ccc(Cl)cc1,–,1.41 µM (active)
COc1ccc(NC(=O)CN(C)S(=O)(=O)c2ccc(Cl)cc2)c([N+](=O)[O-])c1,-11.6%,–
CO[C@@H]1COC(=O)CC=C[C@@H](C)[C@@H]2C=C[C@@H](O)[C@@H](COC(=O)C/C=C\[C@H]1C)O2,-5.43% [at 11.4 µM],–
CS[C@]12C(=O)C[C@]3(C)[C@@H](CC[C@@]3(O)C(=O)CO)[C@@H]1CCC1=CC(=O)CC[C@]12C,-24.3% [at 2.29 µM],–
CCCCCCCCOC1OC(CO)C(O)C(O)C1NC(C)=O (stereo not drawn),9.81%,–
CCCc1c(O)c2ccccc2n(-c2ccccc2)c1=O,–,14.1 µM (active)
CCc1ncc(CO)n1Cc1cccc2ccccc12,-6.53% [at 11.4 µM],–
Cc1noc(C)c1-c1cc(N(C)Cc2ccco2)ncn1,–,3.16 µM (active)
CN(C)CCNc1ccccn1,-5.87% [at 11.4 µM],–
CC(C)n1c(=O)c2c(O)cc(=O)oc2c2ccccc21,–,5.01 µM (active)
COc1ccccc1-c1cc(-n2ccnc2)ncn1,–,0.316 µM (active)
COCCNC(=O)c1sc2nc(-c3ccccc3)cn2c1C,–,2 µM (active)
Cc1[nH]c2c(C)cccc2c1CCNC(=O)c1ccc2c(c1[N+](=O)[O-])C(=O)c1ccccc1C2=O,-22.8%,–
Cc1sc2nc(SCC(=O)C(C)(C)C)n(Cc3ccco3)c(=O)c2c1C,–,0.891 µM (active)
CCOc1ccc(-c2nnc3ccc(SC)nn23)cc1,–,1 µM (active)
Cc1cc(C(=O)CC#N)c(C)n1CC(F)(F)F,–,15.8 µM (active)
O=C(O)C1=C/C(=C(/c2ccccc2)c2cc(C(=O)O)c(O)c3ccccc23)c2ccccc2C1=O,-21.5% [at 11.4 µM] and -13.1% [at 11.4 µM],–
O=C1c2ccccc2C(=O)N1Cc1cc(-c2ccccc2Cl)no1,–,0.794 µM (active)

SMILES,"activity, negative = inhibition",AC50
c1ccc2c(c1)oc1c(NCCCn3ccnc3)ncnc12,–,0.0562 µM (active)
O=C(c1ccncc1)N1CCC2(CC1)CN(c1ccccc1)C2,-19.4%,–
CCNc1ncc2nc(-c3cc(F)cc(F)c3)c(=O)n(CCOC)c2n1,–,3.16 µM (active)
C[C@H](Nc1ncnc2sc3c(c12)CCC3)C(=O)O,-17.4%,–
Cc1noc(C)c1C(=O)N1CCC2(CCN(C(=O)Nc3ccccc3)CC2)CC1,-8.72%,–
COc1cc(N2CCOCC2)ncn1,-18.1%,–
CCOc1ccc(-n2c(SCC(=O)Nc3ccc(OC)cc3)nc3c(c2=O)SCC3)cc1,-13.7%,–
Cc1ccc2ncc([N+](=O)[O-])n2c1,–,6.31 µM (active)
O=C(NC(=S)N(Cc1ccccc1)Cc1ccccc1)c1ccccc1F,–,11.2 µM (active)
CCNc1ncc2nc(-c3ccc(OC)cc3)c(=O)n(Cc3ccc(F)cc3)c2n1,-16.1%,–
COCc1nc2c([nH]1)c(=O)n(C)c(=O)n2CC(C)C,–,12.6 µM (active)
CC(=O)c1cccc(NS(=O)(=O)c2ccc(N/C=C\C(=O)c3ccc(F)cc3)cc2)c1,–,10 µM (active)
CNc1nc(-c2ccccc2C)nc2ccccc12,–,0.501 µM (active)
O=C(O)[C@@H]1CCCNC1,-0.55% [at 25.6 µM],–
CC1(C)CC(NCc2ccc3c(c2)OCO3)CCO1 (stereo not drawn),-15.5%,–
COc1cccc2c1OC[C@@H](CO)[C@H]2N(C)C(=O)Nc1ccc(Cl)cc1Cl,2.57%,–
CCOC(=O)[C@H](N)/C=C(\C)CP(=O)(O)O,–,inactive
N#Cc1ccc(Oc2nc(C(N)=O)cc(-c3ccccc3)n2)cc1,–,2 µM (active)
